The results in this text go back to PubChem BioAssay AID504500 (NMMLSC, 2011).

This test concerns the target Beta-adrenergic receptor kinase 1 (Homo sapiens) (UniProt P25098). Nature of the test: aptamer displacement from bead-bound GRK2 – biochemical, cherry pick 1, bead flow cytometry, dose response (AID 504500). (In general: A flow cytometer gives signals particle by particle.)

The structures appear in SMILES notation. Measured potencies and affinities stand elsewhere. Calls of active or inactive are those of the source.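 How the source made its calls: active means compounds whose curve fit is tight, with span above 25% and half-effect concentration below 10 µM; inactive means the rest.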

Beta-adrenergic receptor kinase 1 (Homo sapiens), sequence (P25098 whole entry, looked up): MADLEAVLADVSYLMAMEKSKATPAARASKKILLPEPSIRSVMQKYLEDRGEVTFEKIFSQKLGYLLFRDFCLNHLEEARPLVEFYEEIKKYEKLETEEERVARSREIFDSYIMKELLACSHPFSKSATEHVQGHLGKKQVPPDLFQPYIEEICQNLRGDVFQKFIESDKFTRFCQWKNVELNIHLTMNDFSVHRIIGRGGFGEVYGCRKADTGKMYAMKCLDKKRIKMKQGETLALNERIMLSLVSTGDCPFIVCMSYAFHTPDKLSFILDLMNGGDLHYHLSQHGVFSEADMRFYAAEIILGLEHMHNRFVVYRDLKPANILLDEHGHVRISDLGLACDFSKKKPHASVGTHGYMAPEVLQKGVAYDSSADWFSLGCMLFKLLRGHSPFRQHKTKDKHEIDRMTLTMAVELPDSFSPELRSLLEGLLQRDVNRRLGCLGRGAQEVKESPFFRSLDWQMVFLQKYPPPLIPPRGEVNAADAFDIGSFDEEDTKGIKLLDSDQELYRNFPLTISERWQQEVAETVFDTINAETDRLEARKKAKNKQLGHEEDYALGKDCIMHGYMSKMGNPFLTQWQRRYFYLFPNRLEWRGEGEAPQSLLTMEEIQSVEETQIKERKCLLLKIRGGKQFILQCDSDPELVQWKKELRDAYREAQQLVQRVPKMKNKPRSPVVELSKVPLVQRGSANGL

As to `CCN1/C(=C\c2ccc3ccccc3[n+]2CC)Sc2cc(C)ccc21`, the call was inactive. Under `CCN1/C(=C/c2ccc3cccc(C)c3[n+]2CC)Sc2ccccc21` stands “inactive”; under `Cc1cc2ccccc2n1CCNC(=O)c1ccc(S(=O)(=O)N2CCCCC2)cc1`, “inactive”; under `COc1ccc(S(=O)(=O)NCC(c2ccc(F)cc2)N2CCN(C)CC2)cc1` (stereo unspecified), “inactive”. Under `CC(=O)N1CCN(Cc2nc3cc(Cl)ccc3c(=O)[nH]2)CC1` stands “inactive”.

As for `O=C(CCS(=O)(=O)c1ccc(Br)s1)Nc1ccccc1Br`, the call was inactive.

On to `CCC(/C=C1\Sc2ccc(OC)cc2N1CC)=C\c1sc2ccc(OC)cc2[n+]1CCCS(=O)(=O)[O-]`, for which the compound was classed as inactive.

For `O=C(/C=C/c1ccco1)OCC(=O)N1CCCCC1`, the compound was classed as inactive. Consider `CCOc1ccc(CCNC(=O)CCS(=O)(=O)c2ccc(Br)cc2)cc1OCC`, for which the compound was called inactive. For the compound `Cc1oc(-c2ccc(Cl)cc2)nc1CN1CCCC(C(=O)NCc2cccnc2)C1` (stereo unspecified), the compound was called inactive. Under `COC(=O)c1ccc(NC(=O)CCS(=O)(=O)c2ccc(Br)cc2)cc1` stands “inactive”; under `CCOc1ccccc1NC(=O)CCS(=O)(=O)c1ccc(Br)cc1`, “inactive”; under `Cn1c(=O)c(C(=O)NNC(=O)c2cccc(Cl)c2)c(O)c2ccccc21`, “inactive”.

For the compound `COC(=O)c1ccccc1NC(=O)CCS(=O)(=O)c1ccc(Br)s1`, the compound was called inactive. The result for `CN(C)c1cccc(C(=O)OCc2cc(=O)oc3cc(O)ccc23)c1` reads “inactive”; that for `COc1ccccc1CNS(=O)(=O)c1ccc2[nH]cc(C(=O)O)c(=O)c2c1`, “inactive”. `Cc1ccc(S(=O)(=O)Cc2ccc(C(=O)O)o2)cc1`: the result was inactive. As for `COc1ccccc1-[n+]1c(C)cc(/C=C2\Sc3ccccc3N2C)cc1C`, the compound was called inactive. In the case of `O=C(CC1SC(N2CCCCC2)=NC1=O)Nc1cccc(C(=O)NCc2ccc(F)cc2)c1` (stereo unspecified), the compound was classed as inactive.

For the compound `Cc1ccc(OCC(=O)c2c(N)n(C)c(=O)n(C)c2=O)c([N+](=O)[O-])n1`, the compound was classed as inactive. On to `COc1ccc(CCNC(=O)CCS(=O)(=O)c2ccc(Br)cc2)cc1OC`, for which the result was inactive. Under `O=C(CCS(=O)(=O)c1ccc(Br)cc1)NC1CCCC1` stands “inactive”. On to `O=P(c1ccccc1)(c1ccccc1)c1cc(S(=O)(=O)O)ccc1O`, for which the result was inactive. In the case of `CNC(=O)c1[nH]cnc1C(=O)Nc1cccc(Cl)c1`, the result was inactive. The result for `CC(=O)N1CCCc2cc(S(=O)(=O)CCC(=O)N3CCN(c4cccc(C)c4)C(C)C3)ccc21` (stereo unspecified) reads “inactive”.

As for `O=C(CCS(=O)(=O)c1ccc(Br)cc1)NCc1ccco1`, the outcome was inactive.

Take `Cc1cccc(CCNC(=O)CCS(=O)(=O)c2ccc(Br)cc2)c1`: the outcome was inactive. Under `CCNc1nc(NCC)n2c(SCC(=O)Nc3ccc(C)c(C)c3)nnc2n1` stands “inactive”; under `Cc1cc2ccccc2n1CCNC(=O)C(C)Oc1ccccc1` (stereo unspecified), “inactive”; under `Cc1cccc(N2CCN(C(=O)CCS(=O)(=O)c3ccc(Br)cc3)CC2C)c1` (stereo unspecified), “inactive”. For the compound `COc1ccc(NC(=O)CCS(=O)(=O)c2ccc(Br)s2)cc1`, the call was inactive.
